Experimental findings from article PMC10668032, “Altered binding affinity of SIX1-Q177R correlates with enhanced WNT5A and WNT pathway effector expression in Wilms tumor” are described below.

In all, about 33,000 sequences were measured (“e-score”: median about -0.053, highest 2% from about 0.38 on). This is one part of a sample in which the highest values are shown more often than they occur.

The experiment addresses T1, SIX1 homeodomain (reference allele) (human, UniProt Q15475 108-198).
T1 sequence: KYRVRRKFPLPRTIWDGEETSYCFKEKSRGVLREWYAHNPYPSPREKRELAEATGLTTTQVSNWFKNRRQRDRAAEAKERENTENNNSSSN
In words: universal protein binding microarray; Universal all-10-mer PBM (8x60K, AMADID 030236), 300 nM GST-tagged protein, Alexa Fluor 488 anti-GST; buffer, salt, pH and temperature not stated (as in Berger); high values mean tight binding. As to conditions: protein: ivt; tags: N-terminal GST; dsDNA, one strand shown. In a few lines: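 Homeodomains carrying a GST tag were produced by in vitro transcription/translation, then quantified by anti-GST western blot against a recombinant GST standard curve. Duplicate applications at 300 nM final concentration were made to universal 'all 10-mer' protein binding microarrays in 8×60K format. The Universal PBM Analysis Suite was used to express binding as 8-mer E-scores.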
As for ATCCATGC, the binding signal is 0.253 ± 0.0158 E-score.

Turning to CTGCTATA, the binding signal was 0.194 ± 0.0359 E-score. As to GGTATGAA, the binding signal turned out to be 0.224 ± 0.00641 E-score.

Regarding CGGATGTA, the binding signal amounted to 0.151 ± 0.0426 E-score. For the sequence CGGATTAA, the binding signal was 0.351 ± 0.0739 E-score. ATAGCCAA: the binding signal turned out to be 0.218 ± 0.0447 E-score. The same measure for GTATACAC: 0.371 ± 0.00578 E-score. Regarding CATCTAAG, the binding signal was 0.178 ± 0.0937 E-score. Turning to ATAGTGTA, the binding signal turned out to be 0.205 ± 0.0143 E-score. The same measure for GTATCATA: 0.471 ± 0.013 E-score. ATACGCCG: the binding signal worked out at 0.277 ± 0.0315 E-score. For the sequence GATAAGGA, the binding signal stood at 0.183 ± 0.0109 E-score. With CCATCCGA, the binding signal was determined as 0.218 ± 0.0511 E-score.

As to AATATCGT, the binding signal was 0.309 ± 0.0634 E-score. CCAAGATA: the binding signal was found to be 0.229 ± 0.0485 E-score. Regarding ATATGACC, the binding signal was 0.189 ± 0.0241 E-score.

Regarding AGCGCGAT, the binding signal stood at 0.166 ± 0.026 E-score. The same measure for CGATATTC: 0.317 ± 0.0233 E-score. Regarding AATATTCC, the binding signal was 0.251 ± 0.0499 E-score. The value for GACCATGA was 0.216 ± 0.0376 E-score. On to CGGATACC, for which the binding signal is 0.476 ± 0.00619 E-score.

For TACCTCTA, the binding signal turned out to be 0.204 ± 0.0372 E-score. Take GGGCTAGA: the binding signal is 0.209 ± 0.0223 E-score. GATGAGAC: the binding signal was 0.20672 ± 0.00017 E-score. The value for AAGCGATC was 0.239 ± 0.00546 E-score; that for CGATACTA was 0.424 ± 0.0171 E-score; that for GCCGATCC was 0.352 ± 0.0357 E-score. With TATCATGA, the binding signal worked out at 0.382 ± 0.0397 E-score. Regarding CATGGATA, the binding signal is 0.3 ± 0.00508 E-score. As for AGGGGATA, the binding signal worked out at 0.425 ± 0.000834 E-score.

For GATCCAAA, the binding signal was found to be 0.207 ± 0.0442 E-score.

ACGGTGAT: the binding signal is 0.181 ± 0.00713 E-score.

Consider GCGATCCC, for which the binding signal stood at 0.395 ± 0.0154 E-score.

On to CTACACCA, for which the binding signal is 0.312 ± 0.0106 E-score. The value for ATCGTGCA was 0.16 ± 0.0147 E-score; that for CTATGATC was 0.302 ± 0.0116 E-score. For the sequence CGATCACA, the binding signal came out at 0.273 ± 0.0408 E-score.

Regarding ATCACTTC, the binding signal was found to be 0.3 ± 0.0422 E-score. As to ACGATACG, the binding signal was 0.4317 ± 0.000841 E-score. Consider ATTATCCG, for which the binding signal stood at 0.351 ± 0.0414 E-score. Take GTGAGATA: the binding signal stood at 0.388 ± 0.0283 E-score. In the case of CAATGATA, the binding signal turned out to be 0.418 ± 0.0312 E-score. Take AATATGCC: the binding signal stood at 0.16 ± 0.0322 E-score. Consider CCCCGCGA, for which the binding signal stood at 0.229 ± 0.018 E-score. As for ACGTATTC, the binding signal is 0.234 ± 0.0548 E-score. For the sequence ATCGTAGA, the binding signal came out at 0.193 ± 0.0118 E-score. AGGGGATC: the binding signal worked out at 0.426 ± 0.0173 E-score. In the case of ACACCATA, the binding signal worked out at 0.302 ± 0.022 E-score. In the case of ATTGGATA, the binding signal came out at 0.297 ± 0.05 E-score. On to CGTATTAA, for which the binding signal is 0.222 ± 0.0926 E-score. With TAAGTATA, the binding signal was 0.218 ± 0.0666 E-score.

For CAGTGTCA, the binding signal turned out to be 0.249 ± 0.0216 E-score. The same measure for CAGTGATC: 0.382 ± 0.0157 E-score; for TATACGAA: 0.164 ± 0.00791 E-score. With ACAGGGAT, the binding signal amounted to 0.297 ± 0.0162 E-score. Turning to GAGGGATC, the binding signal came out at 0.397 ± 0.00899 E-score. The value for AGATCTCC was 0.184 ± 0.0698 E-score; that for AGGTGATA was 0.418 ± 0.0434 E-score; that for GACGTATA was 0.213 ± 0.108 E-score. Regarding GCATATAA, the binding signal stood at 0.175 ± 0.0587 E-score. Consider ATCTGACC, for which the binding signal is 0.282 ± 0.0195 E-score. The value for ATACCCTG was 0.439 ± 0.0103 E-score; that for ATAAGCAG was 0.173 ± 0.00802 E-score.

On to CACCTATC, for which the binding signal turned out to be 0.266 ± 0.0455 E-score. The same measure for CTGAGCCC: 0.161 ± 0.049 E-score; for GAGACGCC: 0.155 ± 0.0256 E-score; for ATACGAAA: 0.226 ± 0.0116 E-score. In the case of AGAGTGAT, the binding signal is 0.268 ± 0.0506 E-score. For ATTATGCG, the binding signal came out at 0.242 ± 0.0214 E-score.

For the sequence CGGTGTCC, the binding signal was found to be 0.352 ± 0.0179 E-score. Turning to CCCCTCTC, the binding signal turned out to be 0.161 ± 0.0741 E-score.

Turning to ATCCGGAT, the binding signal stood at 0.446 ± 0.0263 E-score.

ATACACCA: the binding signal is 0.389 ± 0.0166 E-score. CAGCGATC: the binding signal amounted to 0.265 ± 0.0201 E-score.

GTGTCAAA: the binding signal turned out to be 0.311 ± 0.019 E-score.

In the case of GATAGGGC, the binding signal worked out at 0.285 ± 0.0546 E-score. The value for GGTAATAC was 0.297 ± 0.025 E-score; that for AGATCGTA was 0.237 ± 0.00569 E-score; that for GCATACTA was 0.22 ± 0.00291 E-score.

Regarding CTCGGATC, the binding signal was 0.396 ± 0.0127 E-score.

For CGCCGATA, the binding signal worked out at 0.376 ± 0.0145 E-score. Regarding ATCCCGTA, the binding signal was 0.342 ± 0.0301 E-score.

Regarding CAGTATAG, the binding signal was found to be 0.178 ± 0.0386 E-score.

ATATACGG: the binding signal turned out to be 0.305 ± 0.00579 E-score. Take TGATCGCA: the binding signal is 0.171 ± 0.0248 E-score.

For the sequence ATCGGCGA, the binding signal is 0.263 ± 0.0285 E-score. In the case of AAGATATG, the binding signal was found to be 0.303 ± 0.0441 E-score.

For the sequence AGACCCCG, the binding signal came out at 0.23 ± 0.085 E-score.
